The source of these data is PubChem BioAssay (NCATS).

Test [1] addresses Methanococcus maripaludis chaperonin (MmCpn) (UniProt Q6LX38). As to the kind of experiment: High-Throughput Screening for Modulators of Cytosolic Chaperonin Activity: MmCpn Primary Screen (AID 488978).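 Further: 50 nM MmCpn enzyme hydrolysing 30 µM ATP at 37 °C; 0% is about no effect.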 Summed up: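 Measures ATPase turnover of the M. maripaludis chaperonin (50 nM final) against 30 uM ATP over 10 min at 37C, with compound added 5 min beforehand at room temperature. ADP is quantified by HTRF immunodetection.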

The target of test [2] is Thyrotropin receptor (Homo sapiens) (UniProt P16473). As to the kind of experiment: qHTS Assay for Antagonists of the Thyroid Stimulating Hormone Receptor (AID 488980). Further: series mostly up to about 58 µM; 0% is about no effect. The gist of the method: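 Cells expressing human TSHR (HEK293) are dispensed in HBSS/HEPES containing 70 uM RO 20-1724, compound is added, then TSH at EC80 (4 nM final). Antibody in lysis buffer follows, 30 minutes at room temperature before HTRF detection.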
Thyrotropin receptor (Homo sapiens), sequence (P16473 whole entry, looked up): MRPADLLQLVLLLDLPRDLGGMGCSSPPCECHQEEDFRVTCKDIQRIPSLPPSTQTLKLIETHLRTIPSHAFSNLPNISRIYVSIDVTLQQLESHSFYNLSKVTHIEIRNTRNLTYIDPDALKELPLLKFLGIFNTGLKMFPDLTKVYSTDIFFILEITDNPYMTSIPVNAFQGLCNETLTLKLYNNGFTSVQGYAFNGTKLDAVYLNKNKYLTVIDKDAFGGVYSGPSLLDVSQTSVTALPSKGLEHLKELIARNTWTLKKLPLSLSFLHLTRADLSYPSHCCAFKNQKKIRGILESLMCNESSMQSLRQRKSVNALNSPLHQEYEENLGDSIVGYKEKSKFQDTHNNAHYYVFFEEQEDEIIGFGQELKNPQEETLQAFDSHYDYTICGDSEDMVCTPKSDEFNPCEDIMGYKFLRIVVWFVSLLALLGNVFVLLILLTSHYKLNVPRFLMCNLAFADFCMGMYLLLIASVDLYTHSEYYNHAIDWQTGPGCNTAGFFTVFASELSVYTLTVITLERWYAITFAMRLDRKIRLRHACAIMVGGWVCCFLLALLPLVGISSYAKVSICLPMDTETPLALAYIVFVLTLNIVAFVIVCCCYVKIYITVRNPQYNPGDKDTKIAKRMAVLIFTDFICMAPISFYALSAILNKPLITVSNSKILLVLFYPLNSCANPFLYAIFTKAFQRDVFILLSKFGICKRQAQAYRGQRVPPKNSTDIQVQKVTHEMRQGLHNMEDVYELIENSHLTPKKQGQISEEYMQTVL
Background: Quantitative high-throughput screening tests each substance at several concentrations.

In test [3] the target is Thyrotropin-releasing hormone receptor (Homo sapiens) (UniProt P34981). As to the kind of experiment: qHTS for Small Molecule Agonists and Allosteric Enhancers of Human TRH Receptor: Validation Screen for Agonists (AID 493127;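 active means calcium activation more than 3 SD above the typical response in the agonist read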;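 further: intracellular calcium rise by fluo-8 fluorescence before TRH EC20 addition; 0% is about no effect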). The conditions noted are these: TRH receptor agonist cell assay; at 2 µM; stronger effect = higher value. Summed up: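 Gq-coupled calcium mobilization in TRHR cells after compound addition, monitored kinetically with fluo-8 dye on an FDSS reader.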

Test [4] is described as follows: Nrf2 qHTS screen for inhibitors: Validation (AID 493153; active means well fitted inhibition curve with a large enough effect in the main read-out, with a control signal flat, not every such curve was filed as active). The settings on record: Potency: luciferase luminescence; viability change: measured here: cytotoxicity max response. Summed up:
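Dose-response validation uses reporter A549 cells with firefly luciferase under an antioxidant response element. Compounds stay on cells 18-24 h at 37°C, and luminescence indicates Nrf2-driven transcription.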

Test [5] can be described thus: qHTS for Inhibitors of Cell Surface uPA Generation: Validation Assay (AID 493164).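 Further: RAW 264.7 macrophage cells exposed to compound for 18 h; 0% is about no effect.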 The gist of the method:
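RAW 264.7, 4000 cells/well, o/n plating; cpd 7-pt 1:5 dilution 2.45 nM–38.3 uM final; 18 h, 37 C/5% CO2; ATP-Lite, 5 s luminescence exposure.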

For test [6], the target named is Galactokinase (Homo sapiens) (UniProt P51570). As to the kind of experiment: qHTS Validation Assay for Inhibitors of Human Galactokinase (GALK) (AID 493189). Further: 0% is about no effect. Summed up: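 Compounds were pin-transferred into ATP buffer, then GALK-galactose mix was added (final 5 nM enzyme, 100 uM galactose, 35 uM ATP). After 1 h at room temperature, remaining ATP was measured luminescently.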
Galactokinase (Homo sapiens), sequence (P51570 whole entry, looked up): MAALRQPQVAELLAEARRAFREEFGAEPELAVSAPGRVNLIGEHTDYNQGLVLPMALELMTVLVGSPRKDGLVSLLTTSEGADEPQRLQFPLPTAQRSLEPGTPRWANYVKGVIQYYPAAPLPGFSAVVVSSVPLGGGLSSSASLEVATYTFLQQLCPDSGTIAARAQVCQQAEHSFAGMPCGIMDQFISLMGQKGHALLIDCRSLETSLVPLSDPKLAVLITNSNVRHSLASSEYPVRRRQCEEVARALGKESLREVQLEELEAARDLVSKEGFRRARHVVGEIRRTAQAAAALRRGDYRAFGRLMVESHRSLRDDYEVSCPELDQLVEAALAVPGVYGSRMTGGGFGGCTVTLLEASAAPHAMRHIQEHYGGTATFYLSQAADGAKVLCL

Test [7] can be described thus: Validation screen for small molecules that induce DNA re-replication in SW480 colon adenocarcinoma cells (AID 504364). Further: 0% is about no effect. The gist of the method:
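Cells are treated 48 hr with test compound, stained 40 min with Hoechst at 37 C, and scanned for nuclear fluorescence; compounds inducing re-replication increase nuclei with elevated intensity.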

Test [8] concerns the target Peptidyl-prolyl cis-trans isomerase NIMA-interacting 1 (Homo sapiens) (UniProt Q13526). The experiment in a line: qHTS Validation Assay to Find Inhibitors of Pin1 (AID 504536; active means well fitted inhibition curve with a large enough effect in the polarisation, with a control signal flat, not every such curve was filed as active; the % refers to the polarisation;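 further: 0% = full Pin1 enzyme wells and -100% = no-enzyme wells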). Summed up:
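Fluorescence polarization competition: compounds (titration) displace HiFluor-488-labeled Pin1-1b peptide from Pin1 (0.3 uM final) in pH 7.5 HEPES buffer with DTT, 10 min at room temperature; %Activity normalized to no-enzyme wells, curves fitted.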

Test [9] concerns the target phosphoglycerate mutase (Leishmania major) (UniProt Q4Q090). As to the kind of experiment: qHTS Validation Assay to Find Inhibitors of Phosphoglycerate Mutase (AID 504548).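 Further: end-point luminescence from Kinase-GloPlus after the PGAM reaction; series mostly up to about 58 µM; on the % scale 0 is the no-effect control and ±100 the full control effect.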 Summed up: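 L. major PGAM (1.25nM final) was added to substrate buffer and pinned compound, incubated 45 minutes at room temperature, then Kinase-GloPlus added; luminescence read after 10 minutes. Buffer: 100 mM TEA pH 7.6, 5 mM MgCl2, 0.01% Tween-20.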

The target of test [10] is Ubiquitin carboxyl-terminal hydrolase 1 (Homo sapiens) (UniProt O94782). The experiment in a line: Inhibitors of USP1/UAF1: Pilot qHTS (AID 504865). Further: nearly all actives have a fitted effect of over 35% in size. Further: potency means the concentration at half of the fitted maximal effect. The gist of the method:
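Kinetic fluorescence assay: 1nM USP1/UAF1, 15 min compound preincubation, then 150nM Ub-Rho; 480/540 nm.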

Test [11] can be described thus: qHTS for Inhibitors of ATXN expression: Validation of Cytotoxic Assay (AID 588349).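 Further: cells exposed to compound for 72 hr; on the % scale 0 is the no-effect control and ±100 the full control effect.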 Summed up: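 HEK293, compound dose series, 72 hr / 37 degrees C; viability via CellTiter Glo (intracellular ATP).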
Test [12] deals with D(1A) dopamine receptor (Homo sapiens) (UniProt P21728). The experiment in a line: HTS Assay for Allosteric Agonists of the Human D1 Dopamine Receptor: Primary Screen for Potentiators (AID 488982). Further: potency means the concentration at half of the fitted maximal effect. Summed up: (§1)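 Tetracycline-induced HEK293 Trex D1 cells with forced coupling to calcium, loaded with no-wash calcium dye; kinetic fluorescence read 180 s after compound addition for agonism, then a further 180 s after an EC20 dopamine challenge for potentiation.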
D(1A) dopamine receptor (Homo sapiens), sequence (P21728 whole entry, looked up, the tested form may be a part): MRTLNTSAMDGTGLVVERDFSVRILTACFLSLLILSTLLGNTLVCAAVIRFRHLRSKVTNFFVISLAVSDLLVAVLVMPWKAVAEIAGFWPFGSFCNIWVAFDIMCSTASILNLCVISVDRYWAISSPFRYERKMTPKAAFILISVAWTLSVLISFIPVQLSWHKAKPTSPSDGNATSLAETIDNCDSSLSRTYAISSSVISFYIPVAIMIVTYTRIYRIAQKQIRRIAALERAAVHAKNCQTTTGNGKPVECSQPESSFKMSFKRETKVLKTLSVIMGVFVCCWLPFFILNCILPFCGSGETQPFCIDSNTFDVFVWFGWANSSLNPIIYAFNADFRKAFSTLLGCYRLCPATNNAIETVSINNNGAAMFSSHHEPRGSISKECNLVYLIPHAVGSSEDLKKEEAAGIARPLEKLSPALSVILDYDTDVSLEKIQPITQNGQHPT

For test [13] the target is unchanged. The experiment in a line: HTS Assay for Allosteric Agonists of the Human D1 Dopamine Receptor: Primary Screen for Antagonists (AID 488983).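 Further: calcium flux response to an EC80 dopamine challenge measured with no-wash dye; on the % scale 0 is the no-effect control and ±100 the full control effect; nearly all actives have a fitted effect of over 65% in size.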 Summed up:
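Screening of inducible HEK293 T-REx D1 cells: compound first, EC80 dopamine 180 s later, each phase read kinetically for calcium over 180 s.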

Test [14] addresses ATP-dependent 6-phosphofructokinase (Trypanosoma brucei brucei) (UniProt O15648). As to the kind of experiment: qHTS Assay to Find Inhibitors of T. brucei phosphofructokinase: hit validation (AID 492961).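 Further: luminescence reports ADP formed as PFK phosphorylates fructose-6-phosphate with ATP; series mostly up to about 51 µM; on the % scale 0 is the no-effect control and ±100 the full control effect.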 Summed up:
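Compounds titrated; %activity normalized to 0x and 1x enzyme controls, curve-fitted. Readout: ADP-Glo luminescence after 45 min room-temperature reaction of 1.25 nM PFK, 0.1 mM ATP, 0.5 mM F6P, pH 8.0.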

Test [15] has as its target Transient receptor potential cation channel subfamily V member 1 (Homo sapiens) (UniProt Q8NER1). The experiment in a line: HTS Assay for Compounds that Act as Enhancers of the Vanilloid Receptor 1 (AID 488979). Further: 0% is about no effect. Summed up: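 TRPV1 cells loaded with Fluo-8 calcium dye; compound added and Ca2+ signal (ex 480/em 520 nm) followed 3 min, then capsaicin at EC20 added and read 2 more min to detect enhancement.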

Test [16] addresses D(1A) dopamine receptor (Homo sapiens) (UniProt P21728). The experiment in a line: HTS Assay for Allosteric Agonists of the Human D1 Dopamine Receptor: Primary Screen for Agonists (AID 488981). Further: 0% is about no effect. The gist of the method: as §1
Test [17] has as its target ATPase family AAA domain-containing protein 5 (Homo sapiens) (UniProt Q96QE3). The experiment in a line: Validation screen for small molecules that inhibit ELG1-dependent DNA repair in human embryonic kidney (HEK293T) cells expressing luciferase-tagged ELG1 (AID 493107). Further: nearly all actives have a fitted effect of over 70% in size. Further: potency means the concentration at half of the fitted maximal effect. Summed up:
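Quantitative HTS in HEK293T cells carrying luciferase-tagged ELG1, stimulated with 5-fluorouridine alongside compound for 16 hr. Loss of luciferase signal marks inhibition of ELG1 response.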

Test [18] addresses Phosphoglycerate kinase, glycosomal (Trypanosoma brucei brucei) (UniProt P07378). As to the kind of experiment: qHTS Validation Assay to Find Inhibitors of Phosphoglycerate Kinase (AID 504547).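 Further: control wells lack PGK and mark full inhibition.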 The gist of the method: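 PGK activity was coupled to GAPDH (100nM final), which generates the unstable substrate 1,3-bisphosphoglycerate in-well. Reactions ran 60 minutes at room temperature in 100mM TEA pH 7.6, 5mM MgCl2, 0.01% Tween-20, then Kinase-Glo Plus luminescence was read.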

The nature of test [19]: Validation screen for small molecules that induce genotoxicity in human embryonic kidney (HEK293T) cells expressing luciferase-tagged ELG1 (AID 493106). Further: 0% is about no effect. Summed up:
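Reporter-gene quantitative HTS in HEK293T cells carrying luciferase-tagged ELG1, whose level climbs under genotoxic stress. Compound exposure lasts 16 hr at 37 °C before luciferase detection.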

“And” between values parts separate entries of the source, which are not always exact repeats. Equal values may be shown once. Records with an inconclusive call do not appear. The source made the active and inactive calls. Unless noted, the call rests on the fitted dose curve; in most records, active means well fitted curve in the direction sought with a large enough effect; inconclusive means small, poorly fitted or top-dose-only effect, or another doubt; inactive means no such curve, though single readings can be large; an effect the other way counts as inactive or inconclusive.

phosphoglycerate mutase (Leishmania major), sequence (Q4Q090 1-553): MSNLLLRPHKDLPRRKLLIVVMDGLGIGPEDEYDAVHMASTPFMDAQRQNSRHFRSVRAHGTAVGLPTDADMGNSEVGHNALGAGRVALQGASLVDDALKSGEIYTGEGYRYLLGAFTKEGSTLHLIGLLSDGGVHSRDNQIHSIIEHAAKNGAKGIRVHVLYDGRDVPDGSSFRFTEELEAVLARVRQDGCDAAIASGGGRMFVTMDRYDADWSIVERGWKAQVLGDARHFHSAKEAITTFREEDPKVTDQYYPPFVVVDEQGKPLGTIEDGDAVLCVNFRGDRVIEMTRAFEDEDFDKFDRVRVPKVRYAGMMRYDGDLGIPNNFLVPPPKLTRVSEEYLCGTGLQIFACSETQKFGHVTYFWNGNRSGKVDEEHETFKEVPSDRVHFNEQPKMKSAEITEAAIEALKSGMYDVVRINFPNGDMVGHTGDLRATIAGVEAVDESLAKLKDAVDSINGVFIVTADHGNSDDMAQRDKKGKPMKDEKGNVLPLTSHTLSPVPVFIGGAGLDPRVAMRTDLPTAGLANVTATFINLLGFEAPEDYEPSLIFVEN
Methanococcus maripaludis chaperonin (MmCpn), sequence (Q6LX38 1-543): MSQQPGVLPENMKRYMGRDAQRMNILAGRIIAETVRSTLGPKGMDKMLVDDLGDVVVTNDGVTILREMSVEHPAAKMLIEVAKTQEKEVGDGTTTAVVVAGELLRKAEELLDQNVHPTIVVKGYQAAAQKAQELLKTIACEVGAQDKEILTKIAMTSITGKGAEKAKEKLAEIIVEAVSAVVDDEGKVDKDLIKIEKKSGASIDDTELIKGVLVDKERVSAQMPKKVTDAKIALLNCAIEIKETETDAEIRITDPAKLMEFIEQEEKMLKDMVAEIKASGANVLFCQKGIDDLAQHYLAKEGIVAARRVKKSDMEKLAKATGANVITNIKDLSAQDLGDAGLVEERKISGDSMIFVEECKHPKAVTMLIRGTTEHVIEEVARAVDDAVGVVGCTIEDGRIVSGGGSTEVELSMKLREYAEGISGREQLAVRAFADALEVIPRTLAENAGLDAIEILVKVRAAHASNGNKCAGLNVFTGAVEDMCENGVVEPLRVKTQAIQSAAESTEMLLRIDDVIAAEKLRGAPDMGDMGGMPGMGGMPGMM
ATPase family AAA domain-containing protein 5 (Homo sapiens), sequence (Q96QE3 whole entry, looked up, the tested form may be a part): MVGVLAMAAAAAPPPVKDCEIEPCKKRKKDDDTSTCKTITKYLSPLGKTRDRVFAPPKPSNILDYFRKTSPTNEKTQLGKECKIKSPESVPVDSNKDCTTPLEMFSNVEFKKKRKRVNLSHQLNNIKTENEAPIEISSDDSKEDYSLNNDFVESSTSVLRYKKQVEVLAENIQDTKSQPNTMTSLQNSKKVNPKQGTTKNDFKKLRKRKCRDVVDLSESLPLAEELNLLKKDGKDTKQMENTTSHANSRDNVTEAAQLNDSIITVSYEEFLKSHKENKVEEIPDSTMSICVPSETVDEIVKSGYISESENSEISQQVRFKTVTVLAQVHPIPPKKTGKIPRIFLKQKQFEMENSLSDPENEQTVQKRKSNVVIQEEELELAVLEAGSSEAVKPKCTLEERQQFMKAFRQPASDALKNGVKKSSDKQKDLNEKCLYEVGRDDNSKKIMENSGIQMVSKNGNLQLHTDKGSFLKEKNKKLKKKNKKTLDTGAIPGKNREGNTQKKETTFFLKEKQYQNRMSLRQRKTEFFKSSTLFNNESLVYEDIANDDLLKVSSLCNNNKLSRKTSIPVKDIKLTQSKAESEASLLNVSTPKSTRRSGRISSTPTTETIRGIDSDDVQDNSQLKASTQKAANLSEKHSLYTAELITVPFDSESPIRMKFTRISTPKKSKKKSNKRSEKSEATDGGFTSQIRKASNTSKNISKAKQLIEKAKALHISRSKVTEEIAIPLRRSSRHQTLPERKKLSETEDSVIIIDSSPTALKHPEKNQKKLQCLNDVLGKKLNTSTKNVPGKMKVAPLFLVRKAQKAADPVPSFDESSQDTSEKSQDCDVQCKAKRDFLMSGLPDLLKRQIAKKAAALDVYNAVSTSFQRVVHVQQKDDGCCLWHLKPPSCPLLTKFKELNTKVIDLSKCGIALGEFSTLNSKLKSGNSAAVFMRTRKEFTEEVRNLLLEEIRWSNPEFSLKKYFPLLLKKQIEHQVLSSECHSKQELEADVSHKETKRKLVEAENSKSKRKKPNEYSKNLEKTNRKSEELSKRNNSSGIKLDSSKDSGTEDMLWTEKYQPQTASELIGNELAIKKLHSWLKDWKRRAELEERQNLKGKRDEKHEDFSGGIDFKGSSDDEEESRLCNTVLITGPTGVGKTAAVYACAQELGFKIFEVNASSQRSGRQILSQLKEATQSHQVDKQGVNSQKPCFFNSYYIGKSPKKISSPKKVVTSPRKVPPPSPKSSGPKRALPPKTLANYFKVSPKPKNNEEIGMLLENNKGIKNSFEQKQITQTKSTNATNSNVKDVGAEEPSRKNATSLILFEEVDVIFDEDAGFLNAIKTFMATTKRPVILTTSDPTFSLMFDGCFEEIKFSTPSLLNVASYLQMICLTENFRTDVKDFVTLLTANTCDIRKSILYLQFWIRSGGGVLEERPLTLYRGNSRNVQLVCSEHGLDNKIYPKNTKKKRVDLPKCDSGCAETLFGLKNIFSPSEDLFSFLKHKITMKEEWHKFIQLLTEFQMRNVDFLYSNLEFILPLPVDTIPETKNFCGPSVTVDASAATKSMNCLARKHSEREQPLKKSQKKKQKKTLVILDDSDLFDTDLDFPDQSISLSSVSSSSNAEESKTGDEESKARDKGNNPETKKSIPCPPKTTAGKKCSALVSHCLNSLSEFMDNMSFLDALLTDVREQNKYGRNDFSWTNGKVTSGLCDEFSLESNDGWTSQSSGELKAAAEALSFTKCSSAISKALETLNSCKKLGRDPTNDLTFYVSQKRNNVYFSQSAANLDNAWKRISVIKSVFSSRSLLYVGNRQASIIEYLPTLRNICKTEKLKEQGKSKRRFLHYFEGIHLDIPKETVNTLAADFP
ATP-dependent 6-phosphofructokinase (Trypanosoma brucei brucei), sequence (O15648 whole entry, looked up): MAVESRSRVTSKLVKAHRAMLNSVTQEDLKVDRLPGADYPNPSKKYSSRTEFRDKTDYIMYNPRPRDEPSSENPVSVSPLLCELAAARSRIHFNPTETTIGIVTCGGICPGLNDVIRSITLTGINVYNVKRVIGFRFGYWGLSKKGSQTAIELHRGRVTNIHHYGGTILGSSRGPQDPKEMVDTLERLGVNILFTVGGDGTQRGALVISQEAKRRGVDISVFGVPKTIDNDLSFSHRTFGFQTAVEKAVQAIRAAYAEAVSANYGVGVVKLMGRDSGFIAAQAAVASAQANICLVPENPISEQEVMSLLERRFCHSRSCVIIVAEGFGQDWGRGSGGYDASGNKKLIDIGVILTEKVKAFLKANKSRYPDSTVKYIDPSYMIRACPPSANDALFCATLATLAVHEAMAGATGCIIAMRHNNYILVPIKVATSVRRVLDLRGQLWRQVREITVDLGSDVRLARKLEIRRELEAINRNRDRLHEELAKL

Regarding `O=C(CCCN1CCC(O)(c2ccc(Cl)cc2)CC1)c1ccc(F)cc1`, the compound was called inactive in test [1], in test [2], in [5], in test [9] and in test [11]. The activation in test [3] was 4.81% (inactive). The Potency entry in test [4], in test [6], in test [7], in test [8] and in test [10] was “inactive” in each case. Moreover, the viability change in test [4] came to 2.46%.

As for `Clc1ccc2nsnc2c1NC1=NCCN1`, the compound was classed as inactive in test [1], in test [5] and in [11]. Moreover, the Potency result in test [12], in [13], in [14], in test [4], in test [8] and in test [10] was “inactive” in each case. Moreover, in test [4], the viability change is -2.06%.

For the compound `CN1C(C(=O)Nc2ccccn2)=C(O)c2ccccc2S1(=O)=O`, the outcome in test [15], in test [2], in test [5] and in [11] was inactive. The Potency result in test [16], in test [12], in test [13], in test [14], in [17] and in test [6] was “inactive” in each case. The Potency result in test [7], in test [8], in test [18] and in test [10] was “inactive” in each case. Besides, in test [3], the activation is 0.812% (inactive).

On to `COc1cc2nc(N(C)CCCNC(=O)C3CCCO3)nc(N)c2cc1OC` (configuration not stated), for which the call in [1], in [5], in test [9] and in [11] was inactive. Besides, the Potency result in [12], in test [13], in test [17], in test [4], in test [8] and in test [10] was “inactive” each time. In addition, the viability change in test [4] was -7.87%.

Turning to `CNCCCC12CCC(c3ccccc31)c1ccccc12`, the outcome in test [1], in test [2], in test [5] and in test [9] was inactive. Besides, the Potency result in [12], in test [4], in test [6], in test [7], in test [8] and in [18] was “inactive” in each case. Moreover, the Potency result in test [10] was “inactive”. Besides, the activation in test [3] is 3.31% (inactive). Further, the viability change in test [4] was determined as 1.81%.

As to `C[C@](N)(Cc1ccc(O)c(O)c1)C(=O)O`, the result in test [1], in test [15] and in test [5] was inactive. For the same compound, the Potency entry in test [16], in test [13], in test [14], in test [19], in test [17] and in test [4] was “inactive” throughout. Further, the Potency entry in [6], in test [7], in test [8] and in test [10] was “inactive” each time. Moreover, the activation in [3] was 1.25% (inactive). In addition, the viability change in [4] was 0.569%.

As to `CCC1(C)CC(=O)NC1=O` (configuration not stated), the compound was called inactive in [1], in [15], in test [5], in test [9] and in test [11]. Besides, the Potency entry in test [12], in test [13], in test [17], in test [4], in test [6] and in [7] was “inactive” in each case. The Potency result in [8] and in [10] was “inactive” each time. For the same compound, in [3], the activation was 1.44% (inactive). Besides, the viability change in test [4] turned out to be 4.35%.

Take `CCCCc1oc2ccccc2c1C(=O)c1cc(I)c(OCCN(CC)CC)c(I)c1`: the outcome in test [15] and in test [2] was inactive. In addition, the Potency result in test [16], in test [12], in test [19], in test [4], in [6] and in test [7] was “inactive” each time. The activation in test [3] was 1.56% (inactive). Besides, the viability change in test [4] came out at 8.23%.

Turning to `OCCN(CCO)c1nc(N2CCCCC2)c2nc(N(CCO)CCO)nc(N3CCCCC3)c2n1`, the outcome in test [1], in test [5] and in test [9] was inactive. For the same compound, the Potency is 2.91 µM (active) in test [12]; 0.231 µM (active) in test [17]; 31.6 µM (active) and 22.4 µM (active) in [10]. Further, the Potency entry in test [19], in test [6], in [7] and in [18] was “inactive” each time. In test [3], the activation was 25.4% (inactive).

For `C[C@H]1c2cccc(O)c2C(O)=C2C(=O)[C@]3(O)C(O)=C(C(N)=O)C(=O)[C@@H](N(C)C)[C@@H]3[C@@H](O)[C@@H]21`, the outcome in [1], in test [5] and in [11] was inactive. Moreover, the Potency entry in [16], in test [13], in [19], in test [17], in test [8] and in [18] was “inactive” each time. Also, in [10], the Potency result was “inactive”.
